Tgondii IFNg = T. gondii growth inhibition with IFN-gamma, primary screen, cell-based | Toxoplasma gondii growth in IFN-gamma-treated host cells; hits give low values | activity change, negative = inhibition, % (no concentration beside the values) | actives 3.8% (n = 69,000); in the data active = activity change below about -70%, passing the limit was not always enough;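 note: host cells are HeLa cells infected with Toxoplasma gondii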
Numbers without * were called inactive; i = inactive. Many of the other results were omitted from the sample, so hits are more common in it than they were.

SMILES | Tgondii IFNg
CC(C)c1cc(-c2n[nH]c(=O)n2-c2ccc3c(ccn3C)c2)c(O)cc1O | -79.5*
CCO[C@H]1CO[C@@]2(CCCN(C(=O)c3cccc(C)n3)C2)C1 | 22.0
CCN1CCOCC12CCN(C(=O)c1cnccn1)CC2 | -11.4
Cc1ccc(C2=NC3(CCN(CC(=O)Nc4cccc(Cl)c4)CC3)NC2=O)cc1C | 13.7
CCOC(=O)CC1COCCN1C(=O)c1cc(-c2ccccc2)nn1C (stereo not given) | 46.1
O=C(NC1CCC1)[C@H]1C[C@@H]2CN(C(=O)Nc3ccccc3Cl)C[C@H]1O2 | 37.3
COc1cccc(-c2nc3c(s2)CN(S(=O)(=O)c2ccc(F)c(Cl)c2)CC3)c1 | -37.4
CCN1C(=O)N(Cc2cccc(OC)c2)C(=O)C12CCN(Cc1cc3ccccc3s1)CC2 | -90.1*
CCCCOc1ccc(CNC(=O)Cn2ncc3c(N4CCOCC4)ncnc32)cc1 | -42.2
COc1ccc(S(=O)(=O)Nc2ccc3c(c2)C(=O)N([C@H](C)CO)C[C@@H](C)[C@H](CN(C)Cc2ccc(C(F)(F)F)cc2)OCCCC[C@H](C)O3)cc1 | -100.7*
CCn1nnc(NC(=O)c2cccc3ccccc23)n1 | 123.6
Cc1cnc(CNC(=O)c2nc(-c3cn(C)cn3)n3ccccc23)cn1 | 6.0
COc1ccc(N(Cc2nc(-c3ccccc3)oc2C)S(=O)(=O)c2ccccc2C)cc1 | 0.4
CCN(Cc1noc(C)n1)C(=O)c1cn(-c2ccccc2)nn1 | 12.6
C#C[C@]1(O)CC[C@H]2[C@@H]3CCc4cc(OC)ccc4[C@H]3CC[C@@]21C | -6.4
CS(=O)(=O)N1CCc2sc(C(=O)NCc3ccccc3)cc21 | -3.6
CCn1nc(C)c(Cn2ccnc2-c2cnc(N3CCOCC3)nc2)c1C | -1.7
COCCN1CCn2c(nc3cc(NC(=O)c4ccc(F)cc4)ccc32)C1 | 31.4
Cc1cc(C)c(OCC(=O)NC2=NCCS2)c(Cl)c1 | 2.1
O=C(Nc1cc(C(F)(F)F)cc(C(F)(F)F)c1)c1cc(Cl)ccc1O | -80.5*
COc1cccc(S(=O)(=O)N2CCCCN3[C@H](CO)[C@H](c4ccc(C#CCC(C)C)cc4)[C@H]3C2)c1 | -81.3*
CC1Cc2ccccc2N1c1ncnc2c1nnn2Cc1ccccc1Cl (stereo not given) | -94.3*
COc1cccc(COC2CN(Cc3ccccn3)C(=O)CN(C(=O)c3csc(C(C)=O)c3)C2)c1 (stereo not given) | -39.9
COc1ccc(CN(C)C[C@H]2OCCCC[C@@H](C)Oc3ccc(NC(=O)C4CCCCC4)cc3C(=O)N([C@H](C)CO)C[C@H]2C)cc1 | 38.9
CN1C(=O)CCc2cc(NC(=O)c3cccc(F)c3)ccc21 | 224.9
SMILES | Tgondii IFNg
COC(=O)c1c(NCc2cccc(OC)c2)c2cccc(Cl)c2[nH]c1=O | -47.5
Cc1cc(C)c2cc(C(=O)Nc3ccc(OC(F)(F)F)cc3)[nH]c2c1 | 38.6
Cc1cc(-c2snnc2C2CCCN(Cc3ccc(F)cc3)C2)on1 (stereo not given) | 18.1
COc1ccc(-c2nc(CSc3nc4c(=O)[nH]c(C)nc4n3C)c(C)o2)cc1OC | 4.8
Cc1ccc(C2(O)CCN(C(=O)CCn3cnnn3)CC2)nc1 | -4.3
CCOC(=O)c1cnc2c(OC)cccc2c1NCc1ccco1 | -24.4
CCN(CC)c1ncnc2c1cnn2CC(=O)Nc1ccc(OC)cc1 | 89.2
CC1CC1C(=O)N1CCC2(CCCN(CC3CCOCC3)C2=O)CC1 (stereo not given) | 56.9
COc1cc2c(cc1OC)C(c1c(-c3ccccc3)noc1C)=NCC2 | -38.3
C1=NC2(CCCC2)Cc2c1ccc1ccccc21 | 12.5
O=C(NCCc1csc(-c2ccc(F)cc2)n1)c1cccc(Br)c1 | -87.0*
COCCN1C(=O)CCc2cc(NS(=O)(=O)c3ccccc3Br)ccc21 | -2.4
CCc1ccc(NC(=O)Cn2ncc3c(N4CCCCCC4)ncnc32)cc1 | -34.5
CC1CCCCN1S(=O)(=O)c1ccc(NC(=O)c2cnccn2)cc1 (stereo not given) | 58.2
CCN1C(=O)C(c2ccccc2)CC12CCN(S(C)(=O)=O)CC2 (stereo not given) | 60.2
CC1CCc2cc(F)ccc2N1C(=O)CSc1ncc(-c2ccccc2)n1C1CCCC1 (stereo not given) | -80.1*
Cc1cccc(N2CCN(C(=O)c3cncc(N(C)S(=O)(=O)c4ccccc4)c3)CC2)c1C | -52.4
Cc1ccc(S(=O)(=O)Nc2ccc3c(c2)C(=O)N([C@@H](C)CO)C[C@H](C)[C@@H](CN(C)Cc2ccc(C(F)(F)F)cc2)O3)cc1 | -59.9
Cc1cc(NC(=O)CC(C)n2nc(C)c(Cl)c2C)n(Cc2ccncc2)n1 (stereo not given) | 7.7
Cc1oc(-c2ccc(C(=O)NCCc3ccco3)cc2)nc1CN1CCc2ccccc21 | -64.1
Cc1cc2c(cc1CN(C)Cc1c(C)noc1C)OCO2 | 12.4
COc1ccc(NC(=O)c2cn(C)nc2CC2CCN(C(=O)Cn3cccn3)CC2)cc1 | -46.5
CSC1SCC2C(=O)N(C)C(C(C)C)C(=O)OCC(NC(=O)c3cnc4ccccc4n3)C(=O)NC(C)C(=O)N(C)C1C(=O)N(C)C(C(C)C)C(=O)OCC(NC(=O)c1cnc3ccccc3n1)C(=O)NC(C)C(=O)N2C (stereo not given) | -76.6*
O=C(c1ccc(F)cc1)N1C[C@H]2CN(c3ncccn3)C[C@@H]2C1 | 19.3

Compound activity as filed in PubChem.
